Assay outcomes as filed in PubChem BioAssay.
The list is not random: actives were taken first. Their share in the collection is about 12%.
Shiga toxin inh: A qHTS for Small Molecule Inhibitors of Shiga Toxin | Vero cells, Shiga toxin protein synthesis inhibition reporter | inhibition, % at 38.7 µM | actives 9.2% (n = 290,000); in the data active = inhibition mostly above about 28%, no sharp cut-off; inactive = mostly below about 43%; also: 0% is about no effect
LASV entry inh: qHTS for Inhibitors of binding or entry into cells for Lassa Virus; Lassa virus pseudotype entry inhibition, cell reporter; Potency, µM (top dose mostly 37.9 µM), for the others: top-dose activity change, negative = inhibition, usual class: inhibitors; actives 1.2% (n = 300,000); calls by dose curve; tested in HEK293 cells; also: potency is read from the fitted curve at half-maximal effect; % is scaled to controls: 0 for no effect and ±100 for the full control effect; nearly all actives have a fitted effect of over 50% in size
Cycloheximide cs: Cycloheximide Counterscreen for Small Molecule Inhibitors of Shiga Toxin; cell reporter, cycloheximide protein synthesis inhibition counterscreen; max response, %; actives 12% (n = 300,000); in the data active = max response mostly above about 13%, no sharp cut-off; inactive = mostly below about 14%; also: read at 38.3 µM for the half of the compounds with a filed dose; 0% is about no effect
MARV entry inh: qHTS for inhibitors of binding or entry into cells for Marburg Virus; Marburg virus pseudotyped entry inhibition, cell reporter; Potency, µM (titrated, usually from 37.8 µM), for the others: at the top dose activity change, negative = inhibition, most hits filed as inhibitors; actives 1.8% (n = 300,000); calls by dose curve; tested in HEK293 cells; also: potency is read from the fitted curve at half-maximal effect; % is scaled to controls: 0 for no effect and ±100 for the full control effect
Numbers without * were called inactive; ! = not active in a repeat; [ ] = dose if it differs, or a comment.

CCCn1nc(NC(=O)c2cccs2)c2cc3cc(OC)ccc3nc21 was read as Shiga toxin inh 29*, LASV entry inh inconclusive, Cycloheximide cs 18* and MARV entry inh -9%.
For CCCN1CCN(C(=O)CS(=O)(=O)Cc2nc(-c3cccc(OC)c3)oc2C)CC1 the results were Shiga toxin inh -15, LASV entry inh 2%[46.1 µM], Cycloheximide cs 1 and MARV entry inh -9%[46.1 µM].
Screening CCCN(Cc1ccccc1)C(=S)Nc1ccc(OCC)cc1 returned Shiga toxin inh 25, LASV entry inh inconclusive, Cycloheximide cs 19* and MARV entry inh inconclusive.
For CC1CC(=O)c2cnc(Nc3ccccc3)nc2C1 (configuration not stated) the results were Shiga toxin inh 55, LASV entry inh inconclusive, Cycloheximide cs 48* and MARV entry inh inconclusive.
`O=C(c1ccccn1)N1CCCC(N2CCN(Cc3ccc4c(c3)OCO4)CC2)C1` (configuration not stated) gave Shiga toxin inh -28, LASV entry inh 18%, Cycloheximide cs 11 and MARV entry inh inconclusive.
`Cc1cc(C(=O)NCC2CCCCC2)ccc1[N+](=O)[O-]` gave Shiga toxin inh 84*, LASV entry inh -14%, Cycloheximide cs 24* and MARV entry inh -1%[46.1 µM].
`Cc1nc2cc3ccccc3cc2c(=O)[nH]1` gave Shiga toxin inh 46*, LASV entry inh -3%, Cycloheximide cs 31* and MARV entry inh inconclusive.
Screening COc1ccccc1OCC(=O)NNC(=O)Nc1ccccc1 returned LASV entry inh 1% and MARV entry inh 4%[46.1 µM].
C=CCOc1ccc(/C(CC)=N/O)c(OC)c1 was read as Shiga toxin inh 27, LASV entry inh 5%, Cycloheximide cs 13* and MARV entry inh -13%.
Screening O=C(O)CC(NC(=O)Cc1ccc([N+](=O)[O-])cc1)c1ccc2c(c1)OCO2 (configuration not stated) returned Shiga toxin inh -4, LASV entry inh -20%, Cycloheximide cs -3 and MARV entry inh 15%[46.1 µM].
Screening CCN1CCCC1CNC(=O)C1=C(OC)CC(N(C)C)=C(NC(C)=O)C1 (configuration not stated) returned MARV entry inh -21%.
For CC(=O)N1CCOc2cc(S(=O)(=O)Nc3cccc(C(F)(F)F)c3)c(Cl)cc21 the results were LASV entry inh 17%[46.1 µM].
`O=C(NCCc1c[nH]c2ccccc12)c1ccccc1` gave Shiga toxin inh 94*, LASV entry inh inconclusive, Cycloheximide cs 39* and MARV entry inh 7%.
For OC[C@H]1O[C@@H](O[C@@H]2OC=C[C@H]3[C@H](O)[C@@H]4O[C@]4(CO)[C@@H]23)[C@H](O)[C@@H](O)[C@@H]1O the results were Shiga toxin inh 0 and Cycloheximide cs -7.
Screening COc1ccccc1NS(=O)(=O)c1cc(NC(=O)c2sccc2C)ccc1N1CCCC1 returned Shiga toxin inh 50, LASV entry inh -18%, Cycloheximide cs 1 and MARV entry inh inconclusive.
Screening COc1ccc(CC(=O)NNC(=O)c2nn(Cc3ccccc3)c(=O)c3ccccc23)cc1OC returned Shiga toxin inh 8 and Cycloheximide cs 5.
For CN1CCN(Cc2c(O)ccc3cc(-c4ccccc4)c(=O)oc23)CC1 the results were LASV entry inh 16%[46.1 µM].
`COc1ccc(Nc2nc(Nc3ccc(OC)cc3OC)nc(N3CCOCC3)n2)c(OC)c1` gave LASV entry inh -18%[46.1 µM] and MARV entry inh 1µM*.
`Cc1cc(C)cc(C(=O)Nc2cccc(NC(=O)c3ccco3)c2)c1` gave Shiga toxin inh 19, LASV entry inh 0%, Cycloheximide cs 21* and MARV entry inh -19%.
CCc1ccc(NC(=O)c2n[nH]c(=O)c3ccccc23)cc1 was read as Shiga toxin inh 79* and Cycloheximide cs 36*.
For O=C(CNC(=O)c1ccccc1)OCc1cc(=O)n2nc(C3CC3)sc2n1 the results were LASV entry inh 6%[46.1 µM].
`O=C(CCC1N=C2c3ccccc3N=C(SCc3ccc(Cl)cc3)N2C1=O)NCc1ccco1` (configuration not stated) gave Shiga toxin inh 44, LASV entry inh 7%, Cycloheximide cs 18 and MARV entry inh inconclusive.
For Cc1ccc(NC(=O)c2ccc(CN3CCN(C)CC3)cc2)cc1Nc1nccc(-c2cccnc2)n1 the results were Shiga toxin inh 64 and Cycloheximide cs 27*!.
For CN(C(=O)Cn1cnc2ccccc2c1=O)C1CCS(=O)(=O)C1 (configuration not stated) the results were LASV entry inh 0% and MARV entry inh -6%.
For COc1ccc(C2(O)C(=O)Nc3ccc(C)cc32)cc1OC (configuration not stated) the results were Shiga toxin inh -6, LASV entry inh 5%, Cycloheximide cs -6 and MARV entry inh 3%.
For CN(CC(=O)NCc1ccc(Cl)cc1)S(=O)(=O)c1ccc2c(c1)c(=O)n(C)c(=O)n2C the results were LASV entry inh 14%[46.1 µM] and MARV entry inh 0%[46.1 µM].
